Records with an inconclusive call do not appear. Unmarked numbers belong to inactive results. The call rests on the fitted dose curve; in most records, active means well fitted inhibition curve with a large enough effect; inconclusive means small, poorly fitted or top-dose-only effect; inactive means flat fitted curve, though single readings scatter.

The values below come from PubChem BioAssay (NCATS).
On the % scale 0 is the no-effect control and ±100 the full control effect.

The test can be described thus: Drug repurposing screens with cells derived from glioblastoma tumor samples (AID 1345199). Further: nearly all actives have a fitted effect of over 40% in size. Particulars: GBM patient neurospheres viability, ATP luminescence, 48 h; at 20 µM (top of the series); tumour line C. In a few lines:
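Four patient lines of CD133+ GBM neurospheres were screened at several concentrations; hits were retested in those lines plus three slower-growing GBM lines, using 48-hour treatment and ATP-based viability.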
As for `CCCCC/C=C\CCC(=O)N[C@H]1[C@H](Oc2c3cc4cc2Oc2ccc(cc2Cl)[C@@H](O[C@@H]2O[C@H](CO)[C@@H](O)[C@H](O)[C@H]2NC(C)=O)[C@@H]2NC(=O)[C@H](NC(=O)[C@@H]4NC(=O)[C@H]4NC(=O)[C@@H](Cc5ccc(c(Cl)c5)O3)NC(=O)[C@H](N)c3ccc(O)c(c3)Oc3cc(O)cc4c3)c3ccc(O)c(c3)-c3c(O[C@H]4O[C@H](CO)[C@@H](O)[C@H](O)[C@@H]4O)cc(O)cc3[C@@H](C(=O)O)NC2=O)O[C@H](CO)[C@@H](O)[C@@H]1O`, the activity, negative = cell killing was -16.8%.
Take `CC1CCCC(C)N1NC(=O)c1ccc(Cl)c(S(N)(=O)=O)c1` (configuration not stated): the activity, negative = cell killing was -19.6%.
On to `COC1[C@@H](O[C@@H]2O[C@H](C)[C@@H](O[C@H]3C[C@@](C)(O)[C@H](OC(=O)CC(C)C)[C@H](C)O3)[C@H](N(C)C)[C@H]2O)[C@@H](CC=O)C[C@@H](C)[C@@H](O)/C=C/C=C/C[C@@H](C)OC(=O)C[C@H]1OC(C)=O` (some centres not stated), for which the activity, negative = cell killing was -1.06%.
On to `CC(C)(C)NC[C@H](O)COc1ccccc1C1CCCC1`, for which the activity, negative = cell killing is 19%.
As for `NC(=O)c1cc[n+](CC2=C(C(=O)O)N3C(=O)[C@@H](NC(=O)C(c4ccccc4)S(=O)(=O)[O-])[C@H]3SC2)cc1` (some centres not stated), the figure is 7.27%; as for `CN[C@@H]1[C@@H](O)[C@@H](O[C@@H]2[C@@H](O)[C@H](OC3OC(CN)=CCC3N)[C@@H](N)C[C@H]2N)OC[C@]1(C)O` (some centres not stated), 5.74%; as for `CCSc1ccc2c(c1)N(CCCN1CCN(C)CC1)c1ccccc1S2`, -10.8%.
